# Test results as given in PubChem BioAssay (Tox21).
# Inconclusive results are not listed. A call without a number means that no potency is given here. Active and inactive are the calls of the source. Unless noted, the call rests on the fitted dose curve; in most records, active means well fitted curve in the direction sought with a large enough effect in the repeat runs; inconclusive means weak or mixed curves; inactive means no such curve, though single readings can be large; an effect the other way counts as inactive or inconclusive.
# How the values were obtained:
# [1] = target: Peroxisome proliferator-activated receptor delta (Homo sapiens) (UniProt Q03181); assay: qHTS assay to identify small molecule agonists of the peroxisome proliferator-activated receptor delta (PPARd) signaling pathway (AID 743212; calls by dose curve;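 further: HEK293H cells with PPARd UAS beta-lactamase reporter GeneBLAzer system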; further: potency means the concentration at half of the fitted maximal effect)
# Summary of the method: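 Steps: seed PPARd-bla HEK293H cells; incubate 5 h, 37 C, 5% CO2; add compounds in DMSO; incubate, 37 C; add LiveBLAzer B/G FRET substrate; hold 2 h at room temperature; measure fluorescence.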
# [2] = qHTS assay to identify small molecule antagonists of the peroxisome proliferator-activated receptor delta (PPARd) signaling pathway - cell viability counter screen (AID 743213); further: nearly all actives have a fitted effect of over 50% in size
# Summary of the method: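 CellTiter-Glo was added to PPARd-bla HEK293H wells following 17 h compound treatment in the presence of 300 nM L165041. Luminescence was recorded after 30 min at room temperature.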
# [3] = target: Bile acid receptor (Homo sapiens) (UniProt Q96RI1); assay: qHTS assay to identify small molecule antagonists of the farnesoid-X-receptor (FXR) signaling pathway (AID 743217; active means well fitted inhibition curve with a large enough effect in the signal ratio in the repeat runs, not every such curve was filed as active; the % refers to the signal ratio)
# Summary of the method: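 Screen of the Tox21 10K library in quantitative HTS format using FXR-UAS-bla HEK 293T reporter cells. Agonist chenodeoxycholic acid, 50 uM final, added with compounds; 16 h incubation at 37 °C; beta-lactamase FRET fluorescence measured.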
# [4] = qHTS assay to identify small molecule antagonists of the farnesoid-X-receptor (FXR) signaling pathway - cell viability counter screen (AID 743221; active means well fitted cell-killing curve with a large enough effect in the repeat runs, not every such curve was filed as active; further: nearly all actives have a fitted effect of over 50% in size)
# Summary of the method: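 Luminescence from CellTiter-Glo measures cytotoxicity in GeneBLAzer FXR-UAS-bla HEK 293T cells. Cells were exposed to compounds with 50 uM chenodeoxycholic acid (final) for 16 h at 37 C, in wells also used for the reporter readout.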
# [5] = target: Vitamin D3 receptor (Homo sapiens) (UniProt P11473); assay: qHTS assay to identify small molecule antagonists of the vitamin D receptor (VDR) signaling pathway (AID 743223; active means well fitted inhibition curve with a large enough effect in the signal ratio in the repeat runs, not every such curve was filed as active; the % refers to the signal ratio)
# Summary of the method: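 Antagonist mode uses 1alpha,25-dihydroxyvitamin D3 at 3 nM final as stimulus. VDR-bla cells receive compounds in DMSO, incubate 16 h at 37C, then a beta-lactamase FRET substrate for 2 h at room temperature before fluorescence measurement.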
# [6] = qHTS assay to identify small molecule agonists of the vitamin D receptor (VDR) signaling pathway - cell viability counter screen (AID 743224); further: series mostly up to about 63 µM; nearly all actives have a fitted effect of over 50% in size
# Summary of the method: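 Compounds were pin-transferred onto VDR-bla cells plated 4 h earlier; following 16 h incubation at 37C, cell viability was quantified by CellTiter-Glo luminescence after 30 min at room temperature.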
# [7] = qHTS assay to identify small molecule agonists of the NFkB signaling pathway (AID 1159509; active means well fitted curve in the direction sought with a large enough effect in the signal ratio in the repeat runs, not every such curve was filed as active; the % refers to the signal ratio; further: series mostly up to about 61 µM)
# Summary of the method: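 Beta-lactamase reporter assay run in quantitative high-throughput format on an NF-kB-responsive ME-180 line, with 5 hr compound treatment and a FRET-based blue/green fluorescence readout.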
# [8] = qHTS assay to identify small molecule agonists of the NFkB signaling pathway - cell viability counter screen (AID 1159515; calls by dose curve; further: series mostly up to about 61 µM; nearly all actives have a fitted effect of over 55% in size)
# Summary of the method: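 Parallel cytotoxicity counter screen in ME-180 cells carrying an NFkB-response-element beta-lactamase reporter, 2,000 cells/well. Compound exposure lasted 5 hr at 37 C, 5% CO2. Cell viability was quantified by CellTiter-Glo luminescence.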
# [9] = qHTS assay to identify small molecule agonists of the endoplasmic reticulum stress response signaling pathway - cell viability counter screen (AID 1159517; calls by dose curve; further: nearly all actives have a fitted effect of over 50% in size; further: potency means the concentration at half of the fitted maximal effect)
# Summary of the method: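 After overnight attachment, ESRE-bla HeLa cells were treated with Tox21 library compounds for 5 hr. CellTiter-Glo luminescence, read 30 min post-addition at room temperature, reported viability.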
# [10] = qHTS assay to identify small molecule antagonists of the retinoid-related orphan receptor gamma (ROR-gamma) signaling pathway - cell viability counter screen (AID 1159520); further: nearly all actives have a fitted effect of over 50% in size; further: potency means the concentration at half of the fitted maximal effect
# Summary of the method: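 Cytotoxicity was read from cellular ATP (CellTiter-Glo luminescence) after 16 hr at 37 C with 1 uM doxycycline induction. The inducer was added 2 hr after compound transfer to Tet-on ROR gamma CHO cells.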
# [11] = target: Nuclear receptor ROR-gamma (Homo sapiens) (UniProt P51449); assay: qHTS assay to identify small molecule antagonists of the retinoid-related orphan receptor gamma (ROR-gamma) signaling pathway (AID 1159521; further: nearly all actives have a fitted effect of over 50% in size; further: potency means the concentration at half of the fitted maximal effect)
# Summary of the method: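 CHO Tet-on RORγ, RORE-luc reporter. Cpd 2 h pre-incubation, then dox hyclate 1 uM final, 16 h, 37 C/5% CO2. ONE-Glo luminescence; decrease = antagonist.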
# [12] = qHTS assay to identify small molecule agonists of the peroxisome proliferator-activated receptor delta (PPARd) signaling pathway - cell viability counter screen (AID 743211); further: nearly all actives have a fitted effect of over 55% in size; further: potency means the concentration at half of the fitted maximal effect
# Summary of the method: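 HEK293H PPARd-bla, 3000 cells/well; 5 h preincubation 37C/5% CO2; cpd in DMSO, 17 h 37C; B/G FRET substrate 2 h RT; CellTiter-Glo 30 min RT, luminescence.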
# [13] = target: Peroxisome proliferator-activated receptor delta (Homo sapiens) (UniProt Q03181); assay: qHTS assay to identify small molecule antagonists of the peroxisome proliferator-activated receptor delta (PPARd) signaling pathway (AID 743215; active means well fitted inhibition curve with a large enough effect in the signal ratio in the repeat runs, not every such curve was filed as active; the % refers to the signal ratio;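 further: cells stimulated with agonist L165041 at 300 nM final during compound exposure; series mostly up to about 62 µM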)
# Summary of the method: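 Plated HEK293H PPARd-bla cells rested 5 h at 37 C and 5% CO2. Compound, then agonist L165041 at 300 nM final, was added; 17 h at 37 C followed. Substrate loading, 2 h room temperature, fluorescence measured.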
# [14] = qHTS assay to identify small molecule agonists of the farnesoid-X-receptor (FXR) signaling pathway - cell viability counter screen (AID 743218); further: nearly all actives have a fitted effect of over 45% in size; further: potency means the concentration at half of the fitted maximal effect
# Summary of the method: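 Viability of FXR-bla HEK 293T cells is measured by ATP-based CellTiter-Glo luminescence following 16 h compound treatment at 37 C and a prior 2 h room-temperature beta-lactamase substrate step.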
# [15] = qHTS assay to identify small molecule agonists of the AP-1 signaling pathway - cell viability counter screen (AID 1159525; calls by dose curve; further: nearly all actives have a fitted effect of over 55% in size)
# Summary of the method: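 Intracellular ATP by Cell Titer Glo luminescence (30 min, RT) in the same ME-180 AP-1-bla wells after the 5 h compound exposure at 37 °C. Normalised to tetra n-octyl ammonium bromide and DMSO controls.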
# [16] = qHTS assay to identify small molecule agonists of the AP-1 signaling pathway (AID 1159526; calls by dose curve)
# [17] = target: Vitamin D3 receptor (Homo sapiens) (UniProt P11473); assay: qHTS assay to identify small molecule agonists of the vitamin D receptor (VDR) signaling pathway (AID 743222; calls by dose curve)
# Summary of the method: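 Fluorescence from cleaved LiveBLAzer B/G FRET substrate served as readout. VDR-bla cells had been treated 16 h at 37C with test compounds in DMSO, following a 4 h settling period, and substrate was loaded for 2 h at RT.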
# [18] = qHTS assay to identify small molecule antagonists of the vitamin D receptor (VDR) signaling pathway - cell viability counter screen (AID 743225); further: nearly all actives have a fitted effect of over 50% in size; further: potency means the concentration at half of the fitted maximal effect
# Summary of the method: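 Read-out: CellTiter-Glo luminescence measured 30 min after reagent addition at room temperature. Cells were VDR-bla HEK 293T exposed 16 h at 37C, 5% CO2, to compound with 3 nM final calcitriol agonist.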
# [19] = target: Bile acid receptor (Homo sapiens) (UniProt Q96RI1); assay: qHTS assay to identify small molecule agonists of the farnesoid-X-receptor (FXR) signaling pathway (AID 743220; active means well fitted activation curve with a large enough effect in the signal ratio in the repeat runs, not every such curve was filed as active; the % refers to the signal ratio)
# Summary of the method: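 FXR-UAS-bla HEK 293T cells carrying a UAS-driven beta-lactamase reporter were plated for 5 h at 37C/5% CO2, then exposed to DMSO-dissolved Tox21 10K compounds for 16 h at 37C. A LiveBLAzer B/G FRET substrate was loaded for 2 h at room temperature before fluorescence reading.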
# Chain of Bile acid receptor (Homo sapiens) (Q96RI1 whole entry, looked up): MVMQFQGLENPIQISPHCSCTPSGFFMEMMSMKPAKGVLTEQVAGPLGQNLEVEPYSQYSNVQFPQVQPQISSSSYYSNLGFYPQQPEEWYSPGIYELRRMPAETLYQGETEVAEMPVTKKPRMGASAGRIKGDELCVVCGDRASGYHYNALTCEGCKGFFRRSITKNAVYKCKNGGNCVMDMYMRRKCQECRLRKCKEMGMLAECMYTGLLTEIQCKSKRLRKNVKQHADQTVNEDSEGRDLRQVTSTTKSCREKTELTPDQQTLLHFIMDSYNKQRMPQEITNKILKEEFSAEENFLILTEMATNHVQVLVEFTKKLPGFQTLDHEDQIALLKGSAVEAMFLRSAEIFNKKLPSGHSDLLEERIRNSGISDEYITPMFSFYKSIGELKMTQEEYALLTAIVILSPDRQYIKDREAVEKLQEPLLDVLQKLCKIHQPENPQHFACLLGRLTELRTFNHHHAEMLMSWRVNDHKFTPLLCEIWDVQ
# Chain of Vitamin D3 receptor (Homo sapiens) (P11473 whole entry, looked up): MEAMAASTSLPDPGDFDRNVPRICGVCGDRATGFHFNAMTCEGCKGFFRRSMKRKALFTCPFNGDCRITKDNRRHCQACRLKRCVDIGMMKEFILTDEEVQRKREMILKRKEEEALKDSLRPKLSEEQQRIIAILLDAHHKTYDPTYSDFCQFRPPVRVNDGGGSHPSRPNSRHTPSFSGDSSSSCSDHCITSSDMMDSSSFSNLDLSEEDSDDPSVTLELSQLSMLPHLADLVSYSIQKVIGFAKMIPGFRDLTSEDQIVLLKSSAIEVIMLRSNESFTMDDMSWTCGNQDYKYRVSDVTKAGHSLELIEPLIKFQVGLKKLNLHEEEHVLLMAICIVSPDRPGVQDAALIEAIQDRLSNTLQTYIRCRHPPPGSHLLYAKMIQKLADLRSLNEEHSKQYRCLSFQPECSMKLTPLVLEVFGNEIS
# Chain of Peroxisome proliferator-activated receptor delta (Homo sapiens) (Q03181 whole entry, looked up): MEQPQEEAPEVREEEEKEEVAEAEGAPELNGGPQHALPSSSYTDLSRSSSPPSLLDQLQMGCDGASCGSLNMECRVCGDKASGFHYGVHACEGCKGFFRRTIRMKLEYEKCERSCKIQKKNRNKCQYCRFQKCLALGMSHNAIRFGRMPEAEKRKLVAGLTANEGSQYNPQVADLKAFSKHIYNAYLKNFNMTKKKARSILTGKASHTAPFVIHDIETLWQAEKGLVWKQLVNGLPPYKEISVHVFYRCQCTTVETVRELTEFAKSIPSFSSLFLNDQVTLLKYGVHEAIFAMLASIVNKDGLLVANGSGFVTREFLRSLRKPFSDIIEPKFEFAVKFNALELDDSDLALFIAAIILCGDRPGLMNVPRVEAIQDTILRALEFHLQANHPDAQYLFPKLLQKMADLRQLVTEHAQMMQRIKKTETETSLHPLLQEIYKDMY
Compound,Potency [1],Potency [2],Potency [3],Potency [4],Potency [5],Potency [6],Potency [7],Potency [8],Potency [9],Potency [10],Potency [11],Potency [12],Potency [13],Potency [14],Potency [15],Potency [16],Potency [17],Potency [18],Potency [19]
CN(C(=O)CN(CCO)CC(=O)N(C)C(C)(C)Cc1ccccc1)C(C)(C)Cc1ccccc1,inactive,inactive,inactive,inactive,inactive,inactive,inactive,inactive,inactive,29.8 µM (active),26.6 µM (active),,,,,,,,
CCCCCCCCCCC(=O)O,,,,inactive,,inactive,inactive,inactive,inactive,inactive,,inactive,inactive,inactive,inactive,inactive,,,
CCN(CC)CCNC(=O)COc1ccc(OC)cc1,inactive,inactive,inactive,inactive,inactive,inactive,inactive,inactive,inactive,inactive,,inactive,,inactive,inactive,inactive,inactive,inactive,
COC(=O)C1=C(C)NC(C)=C(C(=O)O[C@@H]2CCCN(Cc3ccccc3)C2)[C@@H]1c1cccc([N+](=O)[O-])c1,,inactive,,inactive,inactive,inactive,inactive,inactive,inactive,inactive,,,,,inactive,inactive,inactive,inactive,
c1cc(N(CC2CO2)CC2CO2)ccc1Cc1ccc(N(CC2CO2)CC2CO2)cc1 (stereo not drawn),,inactive,,inactive,,,inactive,inactive,inactive,54.5 µM (active),,inactive,,,inactive,,,inactive,
CCOC(=O)OC(C)OC(=O)[C@@H]1N2C(=O)[C@@H](NC(=O)[C@H](N)c3ccccc3)[C@H]2SC1(C)C (stereo partly drawn),inactive,inactive,inactive,inactive,inactive,inactive,inactive,inactive,inactive,inactive,inactive,inactive,inactive,,,,inactive,inactive,
O=Cc1c2ccccc2c(Cl)c2ccccc12,10.7 µM (active),inactive,,inactive,inactive,inactive,inactive,inactive,inactive,inactive,,inactive,inactive,inactive,inactive,,inactive,inactive,
CCCC(C(=O)OCCN(CC)CC)(c1ccccc1)c1ccccc1,inactive,,,inactive,,,inactive,inactive,inactive,inactive,,29.8 µM (active),inactive,inactive,inactive,,,19 µM (active),
C[C@@H](O)[C@H]1C(=O)N2C(C(=O)O)=C([C@H]3CCCO3)S[C@H]12,,inactive,inactive,inactive,,,inactive,inactive,inactive,inactive,inactive,inactive,inactive,inactive,inactive,,,,inactive
C[C@H]1c2cccc(O)c2C(O)=C2C(=O)[C@]3(O)C(O)=C(C(N)=O)C(=O)[C@@H](N(C)C)[C@@H]3[C@@H](O)[C@@H]21,,inactive,,inactive,,inactive,inactive,inactive,inactive,,29.8 µM (active),inactive,,inactive,inactive,,,inactive,
O=C1c2ccccc2C(=O)C1(O)O,,inactive,,inactive,inactive,inactive,inactive,inactive,49.2 µM (active),61.4 µM (active),,inactive,,inactive,,,inactive,inactive,
C=C1c2cccc(O)c2C(O)=C2C(=O)[C@]3(O)C(O)=C(C(N)=O)C(=O)[C@@H](N(C)C)[C@@H]3[C@@H](O)[C@H]12,inactive,inactive,inactive,inactive,,inactive,inactive,inactive,inactive,inactive,,inactive,inactive,,,inactive,inactive,inactive,
NNC(=O)CP(=O)(c1ccccc1)c1ccccc1,inactive,inactive,,inactive,,inactive,inactive,inactive,inactive,inactive,,inactive,,inactive,inactive,inactive,,inactive,
CCC(C)COC(=O)CC(C)C (stereo not drawn),,inactive,,,inactive,inactive,inactive,inactive,inactive,inactive,,,inactive,24.5 µM (active),,inactive,inactive,,
CC1(C)[C@H](C(=O)O)N2C(=O)C[C@H]2S1(=O)=O,,inactive,,inactive,,inactive,inactive,inactive,inactive,inactive,inactive,inactive,,inactive,inactive,,,,inactive
CCOc1ccc(Cc2nccc3cc(OCC)c(OCC)cc23)cc1OCC,inactive,inactive,,inactive,,inactive,inactive,inactive,inactive,,7.5 µM (active),inactive,,,inactive,inactive,inactive,inactive,
O=C(O)c1ccc(OCCCOc2ccc(C(=O)O)cc2)cc1,inactive,,inactive,inactive,inactive,inactive,inactive,inactive,inactive,inactive,,inactive,inactive,inactive,inactive,inactive,inactive,inactive,inactive
O=C(CCc1ccc(O)cc1)c1c(O)cc(O)cc1O,inactive,inactive,inactive,inactive,inactive,inactive,inactive,inactive,inactive,inactive,,inactive,inactive,,inactive,inactive,,inactive,
CC1(C)[C@@H](OC(=O)CCC(=O)O)CC[C@]2(C)[C@H]3C(=O)C=C4[C@@H]5C[C@@](C)(C(=O)O)CC[C@]5(C)CC[C@@]4(C)[C@]3(C)CC[C@@H]12,,inactive,,inactive,,inactive,inactive,inactive,inactive,inactive,inactive,inactive,,inactive,inactive,,,inactive,
